Measured values taken from PubChem BioAssay (NCI).
Compounds without any hit were thinned out: in the full panel of roughly 83,000, 20% have a hit.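 48-hour exposure, single concentration, 96-well plates; percent growth endpoint where 0 means no net growth. Active: below 10.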 Activity calls are given as the source filed them.

Legend:
Experiment in all cases: NCI-60 one-dose screen, 48 h (100 = growth as untreated, 0 = no growth, -100 = all killed)
Conditions in all cases: 10 µM
[1] = system: SK-MEL-2 melanoma
[2] = system: EKVX NSCLC
[3] = system: SN12C renal
[4] = system: UO-31 renal
[5] = system: TK-10 renal
[6] = system: ACHN renal
[7] = system: CAKI-1 renal
[8] = system: A498 renal
[9] = system: MOLT-4 leukemia
[10] = system: CCRF-CEM leukemia

Measured: growth

CC(C)(C)OC(=O)N1CCc2c(sc3ncnc(N/N=C/c4ccccc4Br)c23)C1
inactive: [1] 91.7% | [2] 52.2% | [3] 78.7% | [4] 32.7% | [5] 79.6% | [6] 42.4% | [7] 54.4% | [8] 84.7% | [9] 21.2%

Brc1ccc2c(c1)-c1ccccc1C1=NCCN12
active: [1] -39.7% | [2] -2.72% | [3] -7.57% | [4] -16.6% | [5] -12.5% | [6] -22.2% | [7] -5.84% | [8] -75.7% | [10] -12% | [9] -7.7%

CNC(=O)c1cc(Oc2ccc3c(c2)sc2nc(-c4ccc(N)cc4)cn23)ccn1
inactive: [1] 35.8% | [2] 40.9% | [3] 29.4% | [4] 43.8% | [5] 57.4% | [6] 29.1% | [7] 43.9% | [8] 26.7% | [9] 15%

CC(=O)N[C@H](C(=O)N[C@@H](CCCNC(=N)N)C(=O)N[C@@H](CCCCN)C(=O)N[C@@H](CCCNC(=N)N)C(=O)N[C@]1(C)CCCCCC/C=C\CCC[C@@](C)(C(=O)N[C@@H](CCCNC(=N)N)C(=O)N[C@@H](CCC(=O)O)C(=O)N[C@@H](CC(C)C)C(=O)N[C@H](C(=O)N[C@@H](CCC(=O)O)C(N)=O)C(C)C)NC(=O)[C@H](CCC(N)=O)NC(=O)[C@H](CC(C)C)NC(=O)[C@H](CC(C)C)NC(=O)[C@H](CCCNC(=N)N)NC(=O)[C@H](CCCNC(=N)N)NC(=O)[C@H](CC(C)C)NC1=O)C(C)C
active: [2] -22.3% | [3] -41.3% | [5] -43% | [6] 9.21% | [8] 1.28%
inactive: [1] 53.5% | [4] 50.1% | [7] 16.1% | [9] 34.6%

CC[C@@H](C(=O)[C@@H](C)[C@@H](O)[C@H](C)[C@@H]1O[C@@H]([C@@H](CC)C(=O)N(CC)CC)CC[C@@H]1C)C1O[C@]2(C=CC(=O)[C@]3(CC[C@@](C)([C@H]4CC[C@](O)(CC)[C@H](C)O4)O3)O2)[C@H](C)C[C@@H]1C (stereo partly drawn)
inactive: [1] 11.4% | [2] 19.6% | [3] 16.8% | [5] 29.1% | [8] 36.6% | [9] 22.7%
active: [4] 0.811% | [6] 6.1% | [7] 7.58%

C[C@@H](C[C@H](CCO)c1ccccc1)c1ccc2ccccc2c1
active: [1] -0.232% | [2] -44% | [3] -80.8% | [4] -86% | [5] -6.8% | [6] -91.3% | [8] -0.126% | [9] -54.2%
inactive: [7] 10.5%

COc1ccc(C(c2ccc(OCCN(C)C)cc2)c2cc3ccccc3c3ccccc23)cc1 (stereo not drawn)
inactive: [1] 86.4% | [2] 56.6% | [3] 64.4% | [4] 72.2% | [5] 88% | [6] 21.6% | [7] 76.5% | [8] 101%
active: [9] 5.83%

Nc1cc(Br)c(-c2nn3c(CCC(=O)c4nc5ccccc5[nH]4)nnc3s2)c(Br)c1
inactive: [1] 100% | [2] 95.5% | [3] 97.7% | [4] 71.1% | [5] 117% | [6] 99.8% | [7] 95.4% | [8] 65.6% | [9] 84.9%

CC(C)(C)OC(=O)CN1CCc2c(sc3ncnc(N/N=C/c4cccc5ccccc45)c23)C1
inactive: [1] 71.1% | [3] 48.4% | [5] 50.5% | [6] 15.7% | [7] 35.1% | [8] 52.4%
active: [2] 2.48% | [4] 3.34% | [9] 9.27%

Cc1noc(C)c1CSc1ccccc1C(=O)N1CCN(c2cccc(C(F)(F)F)c2)CC1
inactive: [1] 85.1% | [2] 66.7% | [3] 80.2% | [4] 67.5% | [5] 91.3% | [6] 84.9% | [7] 68.8% | [8] 77.5% | [9] 67.6%

C#CCOc1c(OC)cc(C(=O)/C(C)=C/c2cccc(N=[N+]=[N-])c2)cc1OC
inactive: [1] 27.5% | [2] 46% | [3] 41.8% | [4] 50.9% | [5] 60.8% | [6] 32.4% | [7] 42.9% | [8] 23.4% | [9] 21.8%

Cc1n[nH]c(C)c1N=Nc1cccc2c1C(=O)c1ccccc1C2=O
inactive: [1] 105% | [2] 61.8% | [3] 91.6% | [4] 66.4% | [5] 97.8% | [6] 80% | [7] 73.6% | [8] 55.2% | [9] 84.5%

CC[C@@H](C(=O)[C@H](C)[C@H](O)[C@@H](C)[C@H]1O[C@H]([C@@H](CC)C(=O)N(CC)CC)CC[C@H]1C)C1O[C@]2(C=C[C@@H](O)[C@]3(CC[C@@](C)([C@H]4CC[C@](O)(CC)[C@H](C)O4)O3)O2)[C@H](C)C[C@@H]1C (stereo partly drawn)
active: [1] 0.113% | [2] 1.82% | [4] -5.88% | [6] 5.95% | [7] 8.82%
inactive: [3] 17.4% | [5] 24.3% | [8] 13.8% | [9] 28.9%
